Sampled rows, rich in hits. Any-hit rate of the full collection: about 1.3%.
MEX-5 binding – C. elegans MEX-5 TCR-2 RNA binding activity | Q9XUB2 | MEX-5/FITC-TCR2 RNA binding, fluorescence polarization; hits give low values | activity score (negative = inhibition of binding), % at 10 µM | 300,000 tested, 0.38% active | AID 1832;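 active = inhibition past about -25% in most replicates, and total fluorescence under double the plate's negative control median, limit read from the data; inconclusive = replicates evenly split on the limit, or fluorescence at least double controls; inactive = too little inhibition in most replicates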;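 note: 0% = DMSO and -100% = 5 µM competing unlabeled TCR2 RNA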
EBV gp42 inh – inhibitors of Epstein-Barr virus glycoprotein 42. Q1HVG2. Fluorescence polarization binding assay, mP read-out. inhibition, % (tested at 21.74 µM). 220,000 tested, 0.42% active. AID 1085; in the data active = inhibition above about 50%
Bcl-xL primary – blocks human Bcl-xL binding to Bim BH3 peptide; Q07817; GST-Bcl-xL / FITC-Bim BH3 peptide fluorescence polarization; inhibition, % at 10.9 µM; 320,000 tested, 0.7% active; AID 2129;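 active = inhibition above the mean of all tested compounds plus 3 SD, cutoff set per campaign, cut at about 30% in these data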;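 note: 0% = DMSO wells and 100% = unlabeled Bim-BH3 peptide competitor; inhibitors lower millipolarization by displacing the labeled peptide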
Target sequence (Q07817 whole entry, looked up): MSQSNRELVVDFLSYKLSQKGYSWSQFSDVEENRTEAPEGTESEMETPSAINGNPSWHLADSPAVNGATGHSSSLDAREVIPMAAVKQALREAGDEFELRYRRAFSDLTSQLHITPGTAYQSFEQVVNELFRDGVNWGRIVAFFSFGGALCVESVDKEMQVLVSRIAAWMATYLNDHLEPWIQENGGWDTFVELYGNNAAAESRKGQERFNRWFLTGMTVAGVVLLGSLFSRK
MCL1-BIM inh – inhibitors of human MCL1 binding to BIM-BH3 peptide; Q07820; AID 2057; 320,000 tested, 0.68% active; inhibition, % at 10.9 µM; GST-MCL1 / FITC-Bim-BH3 fluorescence polarization;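 active = inhibition above the mean inhibition of all tested compounds plus 3 SD, set per campaign, cut at about 40% in these data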;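 note: 0% = DMSO wells and 100% = unlabeled Bim-BH3 peptide control; higher means more loss of mP so more displacement of Bim peptide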
GLD-1 TGE inh – GLD-1-TGE RNA interaction inhibition (C. elegans); Q17339; purified GLD-1 + fluorescein TGE RNA, fluorescence polarization; inhibition, % at 5.96 µM; 320,000 tested, 0.44% active; AID 2280;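 active = percent inhibition above a per-plate cutoff, the plate mean of test compounds plus 3 SD, cut at about 30% in these data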;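 note: 0% = DMSO wells with GLD-1 and probe and 100% = wells lacking GLD-1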
The depositor's hits bear a star; u = inconclusive; x = no result shown.

SMILES	MEX-5 binding	EBV gp42 inh	Bcl-xL primary	MCL1-BIM inh	GLD-1 TGE inh
Cc1ccc(-n2cccc2/C=C2\C(=N)N3N=C(c4ccco4)SC3=NC2=O)cc1	0	67*	-6	19	-14
O=C(Nc1ccc(Br)cc1)c1ccc2ncsc2c1	0	x	-2	-10	1
CCCCC1=CC2=CC(=O)C(C)(OC(=O)c3cnc4ccccc4n3)C(=O)C2=CO1 (stereo unspecified)	u	23	64*	96*	97*
COc1ccc(NC(=O)NC(=O)c2cc(OCC(F)(F)F)ccc2OCC(F)(F)F)cc1	1	74*	0	4	0
O=C(c1ccc2c(=O)n3c(nc2c1)CCCCC3)N1CCN(c2cccc(Cl)c2)CC1	0	x	7	3	3
Oc1ccc(-c2csc(Nc3ccccn3)n2)cc1O	-32*	x	27	22	5
O=C(Nc1ccc(Cl)c(S(=O)(=O)N2CCOCC2)c1)c1ccccc1-c1ccc(C(F)(F)F)cc1	-1	-26	5	0	6
COc1ccc(Cl)cc1N(CC(=O)NCCSc1ccccn1)S(=O)(=O)c1ccccc1	1	x	5	5	-4
Cc1cccc(CN2CCC(n3nccc3NC(=O)CCCc3ccccc3)CC2)n1	-2	x	1	1	14
CC1CC(C)CN(C(=O)Cn2nnc(-c3ccccc3)n2)C1 (stereo unspecified)	0	x	9	7	2
Cn1cccc1/C=N/NC(=O)Cc1cccc2ccccc12	2	1	0	-14	0
COc1cc(N2CCCC2)c(OC)cc1/C=C(/C#N)c1ccc(Br)cc1	-10	95*	-34	-37	-60
CCCCC1(C)OC(=O)C(=Cc2ccc(N(CC)CC)cc2)C(=O)O1 (stereo unspecified)	u	75*	-13	-22	-5
O=C(N/N=C/c1cc(Cl)cc([N+](=O)[O-])c1O)c1ccc2c(c1)OCO2	-31*	x	7	30	-3
Cc1cccc(NC(=O)CSc2nnnn2C)n1	0	75*	4	7	-1
OCCCc1nc2n(n1)C(c1ccccc1Cl)C=C(c1cccs1)N2 (stereo unspecified)	-15	25	37*	42*	30
Oc1ccc(-c2csc(-c3c[nH]c4ccccc34)n2)c(O)c1	0	0	2	-1	4
CCOC(=O)Cn1c2ccc(OC)cc2c2nc3ccccc3nc21	-102*	64*	1	8	4
O=c1[nH]cc(S(=O)(=O)NCc2ccccc2)c(=O)[nH]1	1	x	7	-1	0
Nc1nc(-c2ccccc2)[nH]c(=O)c1N	-26*	21	12	12	18
COc1ccc(NC(=O)CSc2nc3c(c(-c4cccs4)c2C#N)CN(C)CC3)cc1OC	-3	57*	42*	30	18
N#Cc1ccc(C(=O)NC2CCCCCCC2)cc1	4	x	1	2	-1
COc1ccc(C)cc1S(=O)(=O)N1CCN(C)CC1c1ccccc1 (stereo unspecified)	x	x	3	8	-1
O=C(N/N=C/c1ccccc1Cl)c1nc2ccc([N+](=O)[O-])cc2c(=O)[nH]1	-2	97*	9	17	-2
CC[n+]1c(/C=C/c2ccc(N(C)C)cc2)ccc2ccccc21	-27*	-56	-7	-13	-3
SMILES	MEX-5 binding	EBV gp42 inh	Bcl-xL primary	MCL1-BIM inh	GLD-1 TGE inh
COc1ccccc1NC(=O)/C(C#N)=C/c1cc([N+](=O)[O-])ccc1N1CCCC1	-83*	161*	-20	-45	-20
Cc1cccc(N=C2NC(=O)c3cc([N+](=O)[O-])ccc32)c1	0	4	3	5	7
O=C1C2C3C=CC(C3=C(c3ccccc3)c3ccccc3)C2C(=O)N1CCO (stereo unspecified)	-1	-6	4	5	-5
CCNC(=S)N(CCCO)Cc1cc2cc3c(cc2[nH]c1=O)OCCO3	1	x	11	19	1
COc1cc(C(CCN2CCCC2)c2c(OC)cc(OC)c3c(-c4ccccc4)cc(=O)oc23)cc(OC)c1OC (stereo unspecified)	-48*	-8	-3	-7	2
COc1nc(C)cc(C)c1S(=O)(=O)c1ccccc1	-1	x	1	-7	0
CCOC(=O)CC1(NC(=O)C2CCC(=O)N(CCc3ccccc3)C2)CCCCC1 (stereo unspecified)	-1	x	-1	-1	2
COc1ccc(C2=CC(c3ccco3)n3ncnc3N2)cc1 (stereo unspecified)	x	88*	x	x	x
C=CCn1c(O)c(CN2CCOCC2)c(C)c(C#N)c1=O	-5	x	39*	35	28
Cc1cccc(-n2c(O)c(C=Nc3cccc(O)c3)c3ccccc3c2=O)n1	-1	-1	6	5	5

Source: PubChem BioAssay (several laboratories)
